Compound activity deposited in PubChem BioAssay by several laboratories.
KLF5 inh = kruppel-like factor 5 inhibition | inhibition, % at 5 µM | hit rate 0.23% among 290,000 | DLD-1 KLF5 promoter-luciferase reporter, luminescence | AID 1700;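 active means inhibition above a per-plate limit of that plate's mean compound inhibition plus 3 SD, cut at about 60% in these data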;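 further: higher means less KLF5 promoter-driven luciferase light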
aSyn UTR inh = MLPCN primary screen, SNCA 5' untranslated region; AID 1813; hit rate 0.82% among 300,000; alpha-synuclein 5'UTR reporter, inhibitor activity; inhibition, % (tested at 7.5 µM); in the data active means inhibition above about 60%;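 further: H4 neuroglioblastoma cells stably carrying SNCA 5'UTR luciferase fusion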
Mdm2 MdmX PPI = disrupts the human Mdm2-MdmX interaction | O15151+Q00987 | SaOS-2 split-luciferase Mdm2/MdmX complementation, luminescence | inhibition, % at 8 µM | hit rate 3% among 330,000;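 active means inhibition of at least 50% at 8 µM in the primary screen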
697 NFkB inh = lowers PMA/ionomycin-induced NF-kB signal in 697 B cells | hit rate 0.33% among 330,000 | inhibition, % at 4 µM | 697 B-cell NF-kB luciferase reporter, 16 h; in the data active means inhibition above about 35%
Gli-Sufu block = Gli-Sufu pathway antagonism. Sufu-KO-LIGHT fibroblasts, Gli luciferase reporter luminescence. inhibition, % at 5 µM. hit rate 0.74% among 340,000;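 active means inhibition above about 55%, limit read from the data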
Jurkat NFkB inh = lowers PMA/ionomycin-induced NF-kB signal in Jurkat cells. PMA/ionomycin-induced NF-kB luciferase reporter, luminescence. AID 435003. inhibition, % at 4 µM. hit rate 0.53% among 330,000; in the data active means inhibition above about 50%
Mdm2-MdmX conf = human Mdm2/MdmX binding inhibition, confirmed; shares compounds with Mdm2 MdmX PPI; AID 489028; hit rate 55% among 10,000; luminescent assay; inhibition, % at 8 µM; in the data active means inhibition above about 40%
Full FLuc ctr = inhibits full-length luciferase, flagging false Mdm2/MdmX hits; shares compounds with Mdm2 MdmX PPI; SaOS-2 full-length luciferase counterscreen, luminescence; inhibition, % at 8 µM; hit rate 77% among 6,200; AID 504607;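 active means mean inhibition at 8 µM reaching about 37%, which flags the compound as non-specific, limit read from the data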;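 further: p53-null SaOS-2 cells with luciferase driven by a doxycycline-inducible promoter; compound on cells about two nights before reading with doxycycline added after day one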
Hits are given with their value; - = inactive; ? = inconclusive; . = no result shown; ! = a repeat was not active. Rows were chosen to be rich in hits. Some 4.1% of all compounds tested hit in one or more screens of this group.

SMILES	KLF5 inh	aSyn UTR inh	Mdm2 MdmX PPI	697 NFkB inh	Gli-Sufu block	Jurkat NFkB inh	Mdm2-MdmX conf	others
COc1cc(C#Cc2c(-c3cncn3C)n(C)c3ccc(-c4ccc(OC)nc4)cc23)cc(OC)c1	.	.	69	-	-	-	-	Full FLuc ctr=58
O=C1CCN(Cc2ccc(O)cc2)CCN1CCO	-	-	-	-	-	-	.
CC(C)(C)OC(=O)N1CCC(C(=O)Nc2cccc(C(=O)NCc3ccccc3)c2)CC1	.	.	.	.	-	.	.
Cc1cccc(NC(=O)CC2C(=O)NC3CCCCC3N2C(=O)c2ccccc2Cl)c1 (centres undefined)	-	-	-	-	-	-	.
CN(C)Cc1c(O)ccc2c1O/C(=C\C=C\c1ccccc1)C2=O	-	-	100.5	-	-	-	72.3	Full FLuc ctr=-
O=C(CSc1ccc(-c2ccc3c(c2)OCO3)nn1)Nc1nccs1	-	-	89.0	-	-	-	-
O=C1/C(=C/c2ccccc2)NC(=S)N1C(c1ccccc1)c1ccccc1	-	-	51	-	-	-	59	Full FLuc ctr=61
Cc1cccn2c(=O)c3cc(C(=O)NC4CCCCC4)c(=N)n(Cc4ccccc4)c3nc12	-	-	93	-	-	-	-
Cc1nc(C(=O)Nc2ccccc2Cl)cc2c1[nH]c1ccccc12	-	-	80	-	-	-	57	Full FLuc ctr=56
C#CC[N+]1(CC#Cc2ccccc2)CCCC1	-	-	-	-	-	-	.
CCOC(=O)c1sc(NC(=O)c2ccc(S(=O)(=O)N(C)C)cc2)cc1C	-	-	-	-	-	-	.
O=C1c2ccccc2/C(=C\c2ccc3[nH]ccc3c2)N1c1ccccc1	.	.	-	-	-	-	.
N#Cc1c2ccc(O)cc2n2ccccc12	-	-	76	-	-	-	73	Full FLuc ctr=-
COc1ccccc1C(=O)Nc1c(C(=O)N(CCN(C)C)Cc2ccco2)oc2ccccc12	-	-	62	-	-	-	-
NS(=O)(=O)c1ccc(CCNC(=O)Cc2cccs2)cc1	-	-	-	-	-	-	.
CCN1C(=O)[C@H]2[C@@H](c3ccc(-c4ccc(Cl)c(Cl)c4)cc3)N3CCCC[C@@]3(C(=O)OC)[C@H]2C1=O	.	-	66	-	-	-	-
CCOC(=O)C1(CCOC)CCN(C(=O)c2ccc(CSC)o2)CC1	-	-	-	-	-	-	.
COc1ccc(C(=O)Nc2ccc(Cl)cc2C(=O)N2CCCC(C)C2)cc1OC (centres undefined)	-	-	-	-	-	-	.
COc1cccc(/C=N/NC(=O)c2ccncc2)c1OC(=O)c1ccc(Br)cc1	-	-	-	-	-	-	.
COc1ccc(-c2nnn(CC(=O)N(CC3CCCO3)C(C(=O)NC(C)(C)C)c3ccco3)n2)cc1OC (centres undefined)	-	-	-	-	-	-	.
Cc1sc2ncn(CC(=O)NCc3ccco3)c(=O)c2c1-c1ccccc1	-	-	-	-	-	-	.
O=S(=O)(c1ccc(Cl)cc1)c1cnc2ccccc2n1	-	-	53	-	-	-	-
Cc1cc(NC(=O)CCC(=O)N(CC(=O)NC2CCCC2)c2ccccc2)no1	-	-	-	-	-	-	.
CCN(CC)c1ccc(/C=N/n2nnnc2N)c(O)c1	-	-	-	-	-	-	.
Cc1cc(NC(=O)/C=C/C(=O)N(CC(=O)NC2CCCC2)c2cccc3ccccc23)no1	-	-	52.9	-	-	-	-
SMILES	KLF5 inh	aSyn UTR inh	Mdm2 MdmX PPI	697 NFkB inh	Gli-Sufu block	Jurkat NFkB inh	Mdm2-MdmX conf	others
O=C(CCN1C(=O)/C(=C/c2ccccc2Cl)SC1=S)NCCc1ccc(O)cc1	-	-	78	-	-	-	-	Full FLuc ctr=48
CC1=NN(c2cccc(C(=O)O)c2)C(=O)/C1=C\C=C/c1ccccc1	-	-	64.6	-	-	-	-
O=c1c(Br)c(N2CCCCC2)cnn1-c1ccccc1	-	-	-	-	-	-	.
COc1ccc(NC(=O)C(=O)NCC2CCCN2S(=O)(=O)c2cc(C)ccc2C)cc1 (centres undefined)	.	-	60	-	-	-	74	Full FLuc ctr=48
COc1ccc(NC(=O)c2cc3nc(-c4ccccc4)cc(-c4ccccc4)n3n2)c(OC)c1	-	-	63.7	-	-	-	-
C/C(=N/NC(=O)c1ccccn1)c1ccncc1	-	-	-	-	-	-	.
COc1ccc(C(=O)OCC2CC(c3ccccc3)=NO2)cc1OC (centres undefined)	-	-	-	-	-	-	.
CCOC(=O)c1ccccc1NC(=O)Cc1c(C(=O)O)n(C)c2ccccc12	-	-	-	-	-	-	.
O=C(Nc1ccccc1-c1nc2ccccc2s1)c1ccc(Br)o1	-	-	60	-	-	-	-
CC(C)n1cc(CN2CCCC(C(=O)Nc3cccc(-c4cc5ccccc5[nH]4)c3)C2)cn1 (centres undefined)	-	?	78	-	-	-	-
O=C(O/N=C(\c1ccccc1)c1ccccn1)c1cccc2ccccc12	-	-	86.8	-	-	-	-
COc1ccccc1OC(C)C(=O)N1CC(=O)Nc2ccccc21 (centres undefined)	-	-	-	-	-	-	.
CCC(C)NC(=S)Nc1ccc2nc(N3CCN(CC)CC3)cc(C)c2c1 (centres undefined)	-	-	52	-	-	-	-	Full FLuc ctr=61
CCN(CC)C(=O)c1sc(NC(=O)c2ccc(OC)c([N+](=O)[O-])c2)c(C#N)c1C	-	-	-	-	.	-	.
COc1ccc(N(CC(=O)Nc2ccccc2OC)S(=O)(=O)c2ccc(NC(C)=O)cc2)cc1	-	-	53	-	-	-	63	Full FLuc ctr=55
CN(c1ccccc1)c1ccc(/C=C(\C#N)c2nnc3n2CCCCC3)cc1[N+](=O)[O-]	-	-	66	-	-	-	-
CC1CC(=O)Nc2ccccc2N1S(=O)(=O)c1cccc(Cl)c1 (centres undefined)	-	-	-	-	-	-	.
O=C(NC(Cc1ccccc1)C(=O)N1CCCCC1)c1ccccc1 (centres undefined)	.	-	-	-	-	-	.
COc1ccc(C(=O)NC(=S)NNC(=O)c2cnccn2)cc1	-	-	64.2	-	-	-	56.8	Full FLuc ctr=40.6
Cc1ccc(C(=O)C(C(=O)/C=C/c2ccccc2)=C2SCCCS2)cc1	-	-	98	-	-	-	90	Full FLuc ctr=54
COc1cc(C(CCN2CCCC2)c2c(OC)cc(OC)c3ccc(=O)oc23)cc(OC)c1OC (centres undefined)	.	-	-	-	-	-	.
Cc1ccc(NC(=O)CSCC(=O)Nc2nnc(C)s2)cc1	.	-	-	-	-	-	.
CCc1c(C2(O)CCCCC2)[nH]c2ccc(C(F)(F)F)cc12	-	-	81.7	-	-	-	-
